# Data as given in PubChem BioAssay.
# Assay: small-molecule microarray binders of probe aNog, primary screen, biochemical, biotinylated probe, 635/667 nm fluorescence (AID 1115);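 note: probe is biotinylated aNog protein used at 0.15 µg/mL for 1 h at 4 C; z-score combines 667 nm fluorescence of each spot with its signal to noise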
# Conditions: higher = more signal
row,Structure (SMILES),composite z-score
1,Cc1ccc(S[C@]2(C(=O)NC(C)C)CC(=O)N(C3Cc4ccccc4C3)[C@@H]2c2ccc(CO)cc2)cc1,-0.315
2,[N-]=[N+]=NCc1ccccc1C[C@]1(C(N)=O)N=C(c2ccc(OCCCO)cc2)O[C@H]1c1ccccc1CN=[N+]=[N-],0.653
3,C[N+](C)(C)CCCC[C@@H]1NC(=O)[C@H]2C[C@@H](C(=O)NCc3ccc(F)cc3)[C@@H](c3cccc(OCCO)c3)N2C1=O,0.0519
4,C=CCC(OC(C)=O)[C@@H]1[C@@H](N(Cc2ccc(-c3ccccc3)cc2)C(=O)c2ccc(-c3ccccc3)cc2)c2cc(OCCCO)ccc2N1C(=O)Cc1ccc(OC)cc1 (stereo partly specified),0.0921
5,CO[C@@H]1COC(=O)CC=C[C@@H](C)[C@H](OC)COC(=O)CC=C[C@H]1C,0.563
6,O=C(NCc1ccccc1)[C@@]1(CCS(=O)(=O)c2ccccc2)COC(c2ccc(OCCCO)cc2)=N1,1.85
7,C=C(CCCC)/C(=C/C[C@@H](OC(=O)c1ccncc1)c1cccc(OCCO)c1)c1cc(C(=O)OC)ccc1OC,-0.452
8,CC(C)[Si]1(C(C)C)OCc2cc(C3CC3)nc(-c3ccccc3)c21,-0.0841
9,C=CCOC(=O)[C@@H]1[C@H]2C(=O)O[C@H](c3ccccc3)[C@H](c3ccccc3)N2[C@H](c2ccc(OCCOC(=O)[C@H]3C[C@H]4C(=O)N[C@@H](CCCCNC(C)=O)C(=O)N4[C@H]3c3ccc(O)cc3)cc2)[C@@]12C(=O)Nc1ccc(I)cc12,-0.0496
10,CC(C)N1CC=CC23O[C@@H]4/C=C\CCCOC(=O)C4[C@H]2C(=O)N(CCCCCO)[C@@H]3C1=O (stereo partly specified),0.0403
11,O=C1O[C@@H](c2ccccc2)[C@@H](c2ccccc2)N2[C@@H](c3ccc(OCCO)cc3)[C@]3(C(=O)Nc4ccc(C#CCCO)cc43)[C@@H](C(=O)N3CCN(c4ncccn4)CC3)[C@H]12,-0.601
12,COC(=O)[C@@]1(Cc2ccc(OC)cc2)[C@H]2c3cc(C(=O)N(C)C)n(CCc4ccc(OC)c(Br)c4)c3C[C@H]2CN1C(=O)c1ccccc1,1.19
13,CSCC[C@@H]1NC(=O)CC=C[C@@H](C)COC(=O)[C@H](CCSC)NC(=O)CC=C[C@@H](C)COC1=O,-0.255
14,CO[C@@H]1COC(=O)CC=C[C@H](C)COC(=O)[C@H](Cc2ccccc2)NC(=O)CC=C[C@H]1C,-0.547
15,CC(C)(C)OC(=O)CC[C@]1(C(=O)NCCN2CCOCC2)N=C(c2ccc(OCCCO)cc2)O[C@H]1c1ccccc1CN=[N+]=[N-],0.816
16,CO[C@H]1O[C@H](CO)[C@@H](OC(=O)Nc2ccc3c(c2)OCO3)[C@H](OC(=O)Nc2ccccc2)[C@@H]1OC(=O)Nc1ccccc1,0.953
17,CCc1cccc(NC(=O)O[C@H]2[C@H](OC(=O)Nc3ccccc3)[C@@H](OC(=O)Nc3ccccc3)[C@@H](OC)O[C@@H]2CO)c1,1.34
18,CC(C)(C)OC(=O)CC[C@@]1(C(=O)NCc2ccccc2)N=C(c2ccc(OCCCO)cc2)O[C@@H]1c1ccccc1,0.92

row,Structure (SMILES),composite z-score
1,C=CCNC(=O)[C@H]1[C@@H]2C(=O)O[C@@H](c3ccccc3)[C@@H](c3ccccc3)N2[C@@H](c2ccccc2OCCO)[C@]12C(=O)N(C(=O)OCCOC)c1ccc(C#CCNC(N)=O)cc12,0.672
2,CC(=O)NCCCC[C@@H]1NC(=O)[C@@H]2C[C@H](C(=O)NCCCCCCN(C)C)[C@H](c3ccc(O)cc3)N2C1=O,1.01
3,CCCC=C(CCC)[C@@H](NC(=O)c1ccccc1)c1ccccc1,0.766
4,C=CCC(OC(C)=O)[C@@H]1[C@@H](N(Cc2ccc(-c3cccc(C(F)(F)F)c3)o2)C(=O)Cc2ccc(F)cc2)c2cc(OCCCO)ccc2N1C(=O)c1ccc(-c2ccccc2)cc1 (stereo partly specified),0.172
5,CO[C@H]1COC(=O)[C@@H](C)NC(=O)CC=C[C@@H](C)[C@H](OC)COC(=O)CC=C[C@@H]1C,-0.559
6,COc1ccc([Si](C)(C)[C@H]2[C@H](CCO)O[C@@]3(C(=O)N(Cc4ccccc4)c4ccc(N5C(=O)c6cccc7cccc5c67)cc43)[C@@H]2C)cc1,0.0936
7,O=C/C=C/c1ccc(/C=C/c2ccccc2)cc1,-0.489
8,O=C(CS)NCCCCCNC(=O)[C@H]1C[C@H]2C(=O)N3CCC[C@H]3C(=O)N2[C@H]1c1ccc(O)cc1,-0.0207
9,CO[C@H]1COC(=O)[C@H](C)NC(=O)CC=C[C@@H](C)[C@H](NS(=O)(=O)c2ccc(C)cc2)COC(=O)CC=C[C@@H]1C,-0.12
10,O=C1C[C@@](C(=O)NC2CC2)(c2ccc([N+](=O)[O-])cc2)[C@@H](c2ccc(CO)cc2I)N1CC12CC3CC(CC(C3)C1)C2,-0.0719
11,CO[C@H]1O[C@H](CO)[C@@H](OC(=O)CCc2ccccc2)[C@@H]2OC(=O)[C@H](Cc3cccc(Br)c3)C/C=C/C[C@@H](Cc3cccc(Br)c3)C(=O)O[C@@H]12,0.146
12,Cc1ccc(S[C@]2(C(=O)NCCCN(C)C)CC(=O)N(C3CCCCC3)[C@@H]2c2ccc(CO)cc2I)cc1,0.134
13,COc1cccc([C@H]2N[C@H](C(=O)O)CC[C@@H]2C)c1,-0.339
14,O=C1O[C@H](c2ccccc2)[C@H](c2ccccc2)N2[C@H]1[C@@H](C(=O)NC[C@H](O)c1ccccc1)[C@]1(C(=O)Nc3ccc(C#CC4(O)CCCCCC4)cc31)[C@H]2c1ccc(OCCO)cc1,0.319
15,CCCC[C@@H]1C[C@H]1[C@@H](NC(=O)c1cccs1)c1ccc(Cl)cc1,0.46
16,Cc1ccc(N2C(=O)c3ccccc3[C@@H](C(=O)NCC(F)(F)F)[C@@H]2c2ccc(CO)cc2)nc1,-0.3
17,COCCOC(=O)N1C(=O)[C@@]2(c3cc(C#CCNC(N)=O)ccc31)[C@H](c1ccc(OCCO)cc1)N1[C@H](c3ccccc3)[C@H](c3ccccc3)OC(=O)[C@H]1[C@@H]2C(=O)Nc1nc2ccccc2s1,0.402
18,O=C1c2ccccc2[C@](Cc2ccccc2I)(C(=O)O)[C@H](c2ccc(CO)cc2)N1C1CCCCC1,0.213
